Experimental data from PubChem BioAssay (NCI).
The panel holds about 83,000 compounds, 20% with a hit somewhere; the sample as a whole holds those more often.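 Plates (96-well) were seeded with cells, treated with compound at one concentration, and incubated for 48 hours before percent growth was determined.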 A number with no mark means an inactive call. The source made the active and inactive calls. The calls were made as follows: active = growth percent below 10; inactive = the rest.

tested on: SF-539 CNS; assay: NCI-60 one-dose screen, 48 h (100 = growth as untreated, 0 = no growth, -100 = all killed); settings: 10 µM unless noted

Row | Structure (SMILES) | growth
1 | CCOC(=O)c1cc(C(=O)c2ccc(O)c(O)c2)n2ccc(-c3ccn4c(C(=O)c5ccc(O)c(O)c5)cc(C(=O)OCC)c4c3)cc12 | 92.5%
2 | CC1C(/C=N/Nc2ccccc2)C(C#N)(C#N)C1(C#N)C#N (centres undefined) | 102%
3 | O=C(/C=C/c1ccc(C(F)(F)F)cc1)Nc1ccc(C=C2c3ccccc3C(=O)c3ccccc32)cc1 | 83.5%
4 | CC/C=C\C[C@H](O)C/C=C1/C(=O)C=C[C@@]1(C)C/C=C\CCCC(=O)OC | 93.6%
5 | COc1cc(-c2nn(-c3ccc(C(=O)O)cc3)cc2C(=O)O)ccc1O | 47.7%
6 | COc1ccc(O)c(N=Nc2nccs2)c1 | 96.8%
7 | NCCNc1nc(Nc2ccc(-c3nc4ccccc4[nH]3)cc2)c2cn[nH]c2n1 | -9.77% (active)
8 | COc1cc(-c2nn(-c3ccc(Br)cc3)cc2C(=O)O)ccc1O | 128%
9 | OCCN1CCN(c2nc(Nc3ccc(-c4nc5ccccc5[nH]4)cc3)c3cn[nH]c3n2)CC1 | -85.4% (active)
10 | O=c1oc2c(C(F)(F)F)cccc2cc1-c1csc(Nc2ccc(OCCF)cc2)n1 | -28.6% (active)
11 | N#Cc1nnn(-c2ccc(S(N)(=O)=O)cc2)c1NC(=O)CCl | 98.8%
12 | C=C1C(=O)O[C@H]2[C@H]1CC/C(C=Nc1ccc(C(F)(F)F)cc1N)=C\CC[C@@]1(C)O[C@@H]21 | -7.2% (active)
13 | CSc1ccc(-c2ccccc(=O)c2O)cc1 | 4.03% (active)
14 | Clc1ccc2c(NCCNc3nc(N4CCCCC4)nc4ccccc34)ccnc2c1 | -83.6% (active)
